Composite z-score and z-score data for 5 molecules are collected here from PubChem BioAssay.

In assay [1] the test system is PRMT1 (protein arginine N-methyltransferase 1). The assay can be described thus: small molecules binding arginine methyltransferase PRMT1 – biochemical, small-molecule microarray, 635 nm fluorescence, primary screen (AID 1088).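 Also: binding of Prmt1 protein to compounds spotted on small-molecule microarray slides.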 The note with it: higher = more signal.
Assay [2] in a line: growth effects on S. cerevisiae YJM789 – YJM789 clinical isolate, OD600, 24 h, basal, primary screen (AID 1089).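 Also: growth of clinical yeast isolate S. cerevisiae YJM 789 seeded 1000 cells per well; test concentration not given here.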 Particulars: higher = more signal, called active from +8 up or from −8 down.
Assay [3] is described as follows: S. pombe growth modifiers, basal conditions – strain 972, OD600, 24 h, no modulator, primary screen (AID 1090).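 Also: basal condition with compound alone and no growth modifier present; test concentration not given here.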 The note with it: S. pombe 972 growth, higher = more signal, called active from +8 up or from −8 down.
A short description of assay [4]: budding yeast growth modifiers under rapamycin – strain BY4716, OD600, 96 h, primary screen (AID 1091). Also: test concentration not given here. The note with it: S. cerevisiae BY4716 + rapamycin, higher = more signal, called active from +8 up or from −8 down.
Assay [5] has as its target Torsin-1A-interacting protein 2 (Homo sapiens) (UniProt Q8NFQ8). Put plainly: small molecules binding lysate-expressed LULL1 – cell lysate, human LULL1 lysate, 635/667 nm fluorescence, primary screen (AID 1092).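 Also: probe is lysate of COS7 cells overexpressing human LULL1; score merges per-feature 667 nm fluorescence with signal-to-noise.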 The note with it: small-molecule microarray, hLULL1 lysate binding, 635 nm fluorescence; higher = more signal.
A short description of assay [6]: optical density change of DRC41 E. coli – strain DRC41, OD650, 24 h, E. coli filamentation project, primary screen (AID 1093).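 Also: MC1000 strain lacking acrAB efflux and sulA so SOS filamentation is blocked; test concentration not given here.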 Particulars: E. coli DRC41 growth, higher = more signal, called active from +8 up or from −8 down.
Assay [7] is described as follows: probe aLefty2 binding to arrayed compounds – biochemical, biotinylated probe, 635/667 nm fluorescence, primary screen (AID 1094).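 Also: score merges spot fluorescence near 667 nm with spot signal-to-noise ratio.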 Particulars: small-molecule microarray, higher = more signal.
Assay [8] concerns Noggin (protein binding on small-molecule microarray). The assay can be described thus: small molecules binding Noggin protein – biochemical, 635/667 nm fluorescence, primary screen (AID 1095).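 Also: score merges 667 nm feature fluorescence with signal to noise over triplicate slides.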 The note with it: 635 nm fluorescence, higher = more signal.
The target in assay [9] is Neurogenic locus notch homolog protein 3 (Homo sapiens) (UniProt Q9UM47). Put plainly: small molecules binding NOTCH3 protein – biochemical, 635/667 nm fluorescence, primary screen (AID 1096). Particulars: small-molecule microarray, 635 nm fluorescence, higher = more signal.
Neurogenic locus notch homolog protein 3 (Homo sapiens), sequence (Q9UM47 whole entry, looked up): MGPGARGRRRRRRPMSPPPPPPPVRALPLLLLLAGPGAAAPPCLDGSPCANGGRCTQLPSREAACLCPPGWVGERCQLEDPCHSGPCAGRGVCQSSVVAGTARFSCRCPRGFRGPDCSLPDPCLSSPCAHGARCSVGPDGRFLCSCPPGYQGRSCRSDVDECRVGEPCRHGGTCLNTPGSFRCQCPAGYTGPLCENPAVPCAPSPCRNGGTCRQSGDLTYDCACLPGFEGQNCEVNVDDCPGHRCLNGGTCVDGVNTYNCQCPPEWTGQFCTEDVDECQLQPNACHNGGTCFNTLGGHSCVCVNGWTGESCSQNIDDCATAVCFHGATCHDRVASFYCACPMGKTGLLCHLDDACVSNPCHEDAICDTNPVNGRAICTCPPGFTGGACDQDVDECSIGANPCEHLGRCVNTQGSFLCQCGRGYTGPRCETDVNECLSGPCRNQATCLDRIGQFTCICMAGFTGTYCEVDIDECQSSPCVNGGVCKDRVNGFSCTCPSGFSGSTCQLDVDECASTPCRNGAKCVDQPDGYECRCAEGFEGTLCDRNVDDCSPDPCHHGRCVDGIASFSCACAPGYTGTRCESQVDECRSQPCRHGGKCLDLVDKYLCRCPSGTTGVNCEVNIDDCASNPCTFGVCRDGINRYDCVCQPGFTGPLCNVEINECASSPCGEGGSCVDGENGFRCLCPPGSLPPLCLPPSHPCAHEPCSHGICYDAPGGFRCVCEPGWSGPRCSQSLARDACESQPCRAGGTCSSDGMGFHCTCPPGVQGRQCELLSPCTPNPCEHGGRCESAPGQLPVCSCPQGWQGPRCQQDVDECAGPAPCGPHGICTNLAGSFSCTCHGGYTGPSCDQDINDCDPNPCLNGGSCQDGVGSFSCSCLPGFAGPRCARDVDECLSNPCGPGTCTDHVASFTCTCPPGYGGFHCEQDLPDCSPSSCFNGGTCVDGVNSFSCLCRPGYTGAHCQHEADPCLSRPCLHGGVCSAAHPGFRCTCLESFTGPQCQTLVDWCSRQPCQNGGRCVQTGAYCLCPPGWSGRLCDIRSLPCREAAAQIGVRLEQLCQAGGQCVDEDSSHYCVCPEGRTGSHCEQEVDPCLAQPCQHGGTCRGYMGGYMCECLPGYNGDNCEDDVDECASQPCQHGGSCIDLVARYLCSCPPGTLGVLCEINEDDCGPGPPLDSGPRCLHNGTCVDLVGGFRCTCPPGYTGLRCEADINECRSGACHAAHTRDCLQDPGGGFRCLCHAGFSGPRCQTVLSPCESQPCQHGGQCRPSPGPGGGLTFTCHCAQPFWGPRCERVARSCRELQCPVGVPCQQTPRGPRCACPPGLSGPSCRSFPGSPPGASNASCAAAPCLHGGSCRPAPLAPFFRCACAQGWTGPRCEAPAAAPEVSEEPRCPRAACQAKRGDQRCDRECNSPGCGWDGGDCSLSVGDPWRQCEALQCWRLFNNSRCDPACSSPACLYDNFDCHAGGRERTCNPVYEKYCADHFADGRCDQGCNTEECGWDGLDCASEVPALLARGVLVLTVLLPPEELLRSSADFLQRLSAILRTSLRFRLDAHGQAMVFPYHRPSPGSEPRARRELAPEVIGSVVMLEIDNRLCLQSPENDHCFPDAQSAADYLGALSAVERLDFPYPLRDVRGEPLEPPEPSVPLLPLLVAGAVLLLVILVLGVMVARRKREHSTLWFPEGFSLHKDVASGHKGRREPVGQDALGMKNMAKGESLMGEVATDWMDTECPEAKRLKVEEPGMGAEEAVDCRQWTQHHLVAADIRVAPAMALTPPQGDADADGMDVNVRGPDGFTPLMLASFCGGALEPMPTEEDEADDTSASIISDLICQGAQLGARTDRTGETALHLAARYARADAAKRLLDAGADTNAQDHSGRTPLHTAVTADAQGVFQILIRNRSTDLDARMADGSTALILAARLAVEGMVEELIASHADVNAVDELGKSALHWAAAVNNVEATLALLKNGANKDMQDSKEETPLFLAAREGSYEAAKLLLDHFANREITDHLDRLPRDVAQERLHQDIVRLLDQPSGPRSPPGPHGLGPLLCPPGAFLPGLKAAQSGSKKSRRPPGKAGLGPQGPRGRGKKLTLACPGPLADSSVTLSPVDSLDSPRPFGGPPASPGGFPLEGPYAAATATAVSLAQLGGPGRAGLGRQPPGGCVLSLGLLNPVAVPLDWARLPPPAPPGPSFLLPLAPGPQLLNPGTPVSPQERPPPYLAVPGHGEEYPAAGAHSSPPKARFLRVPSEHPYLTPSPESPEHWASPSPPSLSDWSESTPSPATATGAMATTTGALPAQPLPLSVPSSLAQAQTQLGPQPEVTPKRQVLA
Assay [10] is described as follows: probe aEGFR binding to arrayed compounds – biochemical, biotinylated probe, 635/667 nm fluorescence, primary screen (AID 1097).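 Also: probe is a biotinylated anti-EGFR antibody binding compounds printed on slides; score combines fluorescence near 667 nm and signal to noise of each spot.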 The note with it: small-molecule microarray, higher = more signal.
The test system of assay [11] is Plasmodium falciparum Sir2 (PF13_0152, Sir2A). Put plainly: Plasmodium falciparum Sir2A binding compounds – biochemical, small-molecule microarray, 635 nm fluorescence, primary screen (AID 1098).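 Also: score merges spot fluorescence intensity with its signal-to-noise ratio.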 The note with it: fluorescence 635 nm, higher = more signal.
Assay [12] can be described thus: probe aDKK1 binding to arrayed compounds – biochemical, biotinylated probe, 635/667 nm fluorescence, primary screen (AID 1099).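 Also: score merges 667nm spot fluorescence with signal to noise across triplicate slides; reference of the scale not given here.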 Particulars: small-molecule microarray, higher = more signal.
The nature of assay [13]: probe aCHRDL2 binding to arrayed compounds – biochemical, biotinylated probe, 635/667 nm fluorescence, primary screen (AID 1100). Particulars: small-molecule microarray, higher = more signal.
A short description of assay [14]: change in splice reporter luminescence, either direction, cell-based, HEK293, spliceosome inhibition project, primary screen (AID 1101).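 Also: HEK293 cells carrying a splicing-competent luciferase reporter gene; test concentration not given here.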 Particulars: HEK293 splicing luciferase reporter, 24 h, higher = more signal, called active from +8 up or from −8 down.
For assay [15], the target named is Fibroblast growth factor 10 (Homo sapiens) (UniProt O15520). The assay can be described thus: compounds binding fibroblast growth factor 10 – biochemical, small-molecule microarray, 635 nm fluorescence, primary screen (AID 1102). Particulars: FGF10 binding, fluorescence 635 nm, higher = more signal.
Fibroblast growth factor 10 (Homo sapiens), sequence (O15520 whole entry, looked up): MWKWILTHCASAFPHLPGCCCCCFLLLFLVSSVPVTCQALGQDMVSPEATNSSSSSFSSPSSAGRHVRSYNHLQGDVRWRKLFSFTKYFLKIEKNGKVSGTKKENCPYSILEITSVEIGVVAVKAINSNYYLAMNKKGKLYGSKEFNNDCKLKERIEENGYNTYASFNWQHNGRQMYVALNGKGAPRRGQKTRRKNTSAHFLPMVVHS
In assay [16] the test system is glycogen synthase kinase-3 (GSK3A per assay name; protocol says GSK3B). The assay can be described thus: compounds binding glycogen synthase kinase-3 – biochemical, small-molecule microarray, 635 nm fluorescence, GSK3A, primary screen (AID 1103). Also: the record names both GSK3A and GSK3B. The note with it: fluorescence 635 nm, higher = more signal.
In assay [17] the target is Epidermal growth factor receptor (Homo sapiens) (UniProt P00533). The assay can be described thus: compounds binding epidermal growth factor receptor – biochemical, small-molecule microarray, 635 nm fluorescence, primary screen (AID 1104).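 Also: score merges 667 nm emission intensity with spot signal to noise over triplicate slides.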 Particulars: EGFR binding, higher = more signal.
Epidermal growth factor receptor (Homo sapiens), sequence (P00533 whole entry, looked up): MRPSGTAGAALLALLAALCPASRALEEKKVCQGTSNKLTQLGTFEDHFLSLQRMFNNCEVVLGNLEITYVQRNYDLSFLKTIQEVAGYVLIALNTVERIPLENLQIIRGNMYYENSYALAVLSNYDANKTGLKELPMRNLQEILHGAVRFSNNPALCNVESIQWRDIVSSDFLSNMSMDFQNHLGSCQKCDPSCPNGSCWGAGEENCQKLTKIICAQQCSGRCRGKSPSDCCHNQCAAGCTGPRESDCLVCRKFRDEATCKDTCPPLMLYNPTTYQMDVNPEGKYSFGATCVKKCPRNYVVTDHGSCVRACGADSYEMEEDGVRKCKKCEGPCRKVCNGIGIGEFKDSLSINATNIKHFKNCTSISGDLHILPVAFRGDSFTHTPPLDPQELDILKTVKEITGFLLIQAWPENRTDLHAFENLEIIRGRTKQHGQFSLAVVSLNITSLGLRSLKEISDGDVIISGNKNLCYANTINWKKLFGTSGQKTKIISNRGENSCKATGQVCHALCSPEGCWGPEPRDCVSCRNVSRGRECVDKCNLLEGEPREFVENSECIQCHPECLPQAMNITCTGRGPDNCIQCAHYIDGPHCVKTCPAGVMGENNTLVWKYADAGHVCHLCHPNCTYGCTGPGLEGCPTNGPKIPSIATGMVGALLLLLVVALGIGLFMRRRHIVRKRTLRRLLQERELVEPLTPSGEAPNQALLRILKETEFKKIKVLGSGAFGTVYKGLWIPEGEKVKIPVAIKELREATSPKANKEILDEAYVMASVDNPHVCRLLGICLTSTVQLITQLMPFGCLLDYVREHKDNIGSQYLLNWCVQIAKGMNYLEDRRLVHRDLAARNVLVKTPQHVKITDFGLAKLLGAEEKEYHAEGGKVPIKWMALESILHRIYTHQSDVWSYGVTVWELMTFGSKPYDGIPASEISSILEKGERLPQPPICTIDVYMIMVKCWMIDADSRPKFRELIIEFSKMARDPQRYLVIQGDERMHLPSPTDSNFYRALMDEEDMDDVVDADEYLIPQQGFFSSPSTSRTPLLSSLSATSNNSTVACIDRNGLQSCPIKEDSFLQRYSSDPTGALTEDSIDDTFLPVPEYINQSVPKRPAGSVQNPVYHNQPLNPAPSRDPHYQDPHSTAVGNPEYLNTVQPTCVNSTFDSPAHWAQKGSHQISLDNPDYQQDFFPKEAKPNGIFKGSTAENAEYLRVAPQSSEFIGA
The target of assay [18] is Follistatin-related protein 3 (Homo sapiens) (UniProt O95633). Put plainly: compounds binding follistatin-related protein 3 – biochemical, small-molecule microarray, 635 nm fluorescence, primary screen (AID 1105).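 Also: score merges emission near 667 nm and signal to noise per printed spot across three slides.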 Particulars: FSTL3 binding, higher = more signal.
Follistatin-related protein 3 (Homo sapiens), sequence (O95633 whole entry, looked up): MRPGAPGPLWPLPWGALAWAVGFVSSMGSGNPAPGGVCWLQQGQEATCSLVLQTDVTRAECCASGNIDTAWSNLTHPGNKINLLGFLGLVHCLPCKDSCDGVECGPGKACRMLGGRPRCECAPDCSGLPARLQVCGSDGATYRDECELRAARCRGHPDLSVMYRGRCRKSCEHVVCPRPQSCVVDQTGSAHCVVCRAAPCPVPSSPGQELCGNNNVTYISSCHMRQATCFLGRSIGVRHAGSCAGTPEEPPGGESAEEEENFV
The target in assay [19] is Dickkopf-related protein 1 (Homo sapiens) (UniProt O94907). The assay can be described thus: small molecules binding DKK1 protein – biochemical, small-molecule microarray, 635 nm fluorescence scan, primary screen (AID 1106).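 Also: score merges emission near 667 nm with signal to noise over three replicate slides.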 Particulars: higher = more signal.
Dickkopf-related protein 1 (Homo sapiens), sequence (O94907 whole entry, looked up): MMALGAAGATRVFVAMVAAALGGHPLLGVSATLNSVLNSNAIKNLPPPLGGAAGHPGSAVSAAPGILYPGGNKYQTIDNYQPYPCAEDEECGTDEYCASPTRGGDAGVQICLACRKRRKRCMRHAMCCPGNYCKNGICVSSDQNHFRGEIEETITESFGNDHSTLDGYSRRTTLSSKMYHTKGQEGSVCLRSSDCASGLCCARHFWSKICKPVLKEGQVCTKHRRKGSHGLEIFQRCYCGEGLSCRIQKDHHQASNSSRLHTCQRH
Assay [20] relates to Inhibin beta A chain (activin A). Put plainly: small molecules binding activin A – biochemical, small-molecule microarray, 635 nm fluorescence scan, primary screen (AID 1107).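 Also: mouse activin A protein probed at 4.33 µg/mL on printed slides; score merges bound-protein fluorescence near 667 nm with spot signal-to-noise.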 The note with it: INHBA, higher = more signal.

Calls of active or inactive are those of the source.

Torsin-1A-interacting protein 2 (Homo sapiens), sequence (Q8NFQ8 whole entry, looked up): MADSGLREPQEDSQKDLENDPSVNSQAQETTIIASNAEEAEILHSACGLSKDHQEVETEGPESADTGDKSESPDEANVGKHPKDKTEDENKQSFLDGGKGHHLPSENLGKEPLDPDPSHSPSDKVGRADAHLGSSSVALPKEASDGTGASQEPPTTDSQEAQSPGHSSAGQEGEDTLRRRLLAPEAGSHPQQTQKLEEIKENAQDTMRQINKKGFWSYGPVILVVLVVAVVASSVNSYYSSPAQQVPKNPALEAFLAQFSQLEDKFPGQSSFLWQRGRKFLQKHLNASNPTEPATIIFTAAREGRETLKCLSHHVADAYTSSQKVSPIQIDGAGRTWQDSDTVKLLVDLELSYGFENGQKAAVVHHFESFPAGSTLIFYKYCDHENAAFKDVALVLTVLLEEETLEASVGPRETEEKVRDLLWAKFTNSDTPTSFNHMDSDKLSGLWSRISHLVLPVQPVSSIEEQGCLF

Consider `O=C1O[C@@H](c2ccccc2)[C@@H](c2ccccc2)N2[C@@H](c3ccc(OCCO)cc3)[C@]3(C(=O)Nc4ccc(C#CCCO)cc43)[C@@H](C(=O)N3CCN(c4ncccn4)CC3)[C@H]12`, for which the composite z-score in assay [1] was 1.54; in assay [5] it was 2.69; in [7], -0.124; in [8], 1.24; in [9], 1.14; in [10], -0.0828. Also, the composite z-score came to 1.13 in assay [11]; 0.0868 in assay [12]; 0.319 in assay [13]; 1.19 in assay [15]; 0.935 in [16]; 0.16 in assay [17]. The figures for the composite z-score in [18], in [19] and in assay [20] were 1.07, 0.116 and 0.666, respectively. Moreover, the z-score in assay [2] is 0.772 (inactive); in assay [3] it was 1.04 (inactive); in [4], 3.71 (inactive); in assay [6] it was 1.14 (inactive); in assay [14] it was 0.952 (inactive).
For the molecule `CN(C)c1ccc(C(O)C2C=CC3C(=O)NC(=O)C3N2Nc2ccc(Cl)cc2Cl)cc1` (stereo not given), the composite z-score in assay [1] was 0.546; in assay [5] it was 2.58; in [7], 0.31; in assay [8] it was -0.163; in assay [9], 0.809; in assay [10], -0.125. Besides, the composite z-score in assay [11] was 0.189; in [12] it was 0.88; in assay [13] it was 1.09; in assay [15], 0.356; in assay [16], 0.121; in [17] it was -0.789. Also, the composite z-score is 0.554 in assay [18], -0.336 in assay [19] and 1.43 in assay [20]. The z-score in assay [2] is -0.298 (inactive); in assay [3] it was -1.06 (inactive); in assay [4], 0.789 (inactive); in assay [6], -0.617 (inactive); in assay [14], 0.701 (inactive).
As to `[N-]=[N+]=NCc1ccccc1C[C@@]1(C(=O)O)N=C(c2ccc(OCCCO)cc2)O[C@@H]1c1ccccc1N=[N+]=[N-]`, the composite z-score in assay [1] turned out to be 1.51; in [5] it was 3.16; in assay [7] it was 0.0189; in assay [8], 0.0183; in assay [9], 1.03; in [10] it was 0.0316. For the same molecule, the composite z-score in assay [11] worked out at 1.44; in [12] it was 0.076; in [13], 0.917; in assay [15], 0.479; in [16], 0.771; in [17], 0.0583. Also, the composite z-score is 0.633 in assay [18], -0.688 in [19] and 0.911 in assay [20]. For the same molecule, the z-score in assay [2] was -0.41 (inactive); in assay [3] it was -1.02 (inactive); in assay [4] it was -0.85 (inactive); in assay [6], 0.602 (inactive); in [14] it was -1.11 (inactive).
For the molecule `CCOC(=O)[C@H]1C/C=C/C[C@H](C(=O)OCC)C(=O)O[C@H]2[C@@H](OC)O[C@H](CO)[C@@H](OC(=O)Nc3ccc(Br)cc3)[C@@H]2OC1=O`, the composite z-score in [1] is 1.54; in assay [5], 2.93; in assay [7] it was 0.45; in [8], 0.933; in assay [9] it was 0.869; in [10], -0.121. Moreover, the composite z-score in assay [11] was 0.895; in [12] it was -0.0855; in assay [13] it was 0.68; in assay [15] it was 0.217; in assay [16], 1.02; in [17], 0.047. The figures for the composite z-score in assay [18], in assay [19] and in assay [20] were 0.576, 0.251 and 0.706, respectively. For the same molecule, the z-score in assay [2] is 0.343 (inactive); in assay [3], -2.37 (inactive); in assay [4], 31.7 (active); in assay [6] it was 2.91 (inactive); in [14], -3.54 (inactive).
`[N-]=[N+]=NCc1ccccc1[C@H]1OC(c2ccc(OCCCO)cc2)=N[C@@]1(Cc1ccccc1N=[N+]=[N-])C(=O)NCc1ccccc1`: the composite z-score was 1.4 in assay [1]; 2.69 in assay [5]; 0.232 in [7]; 0.159 in [8]; 0.867 in assay [9]; 0.223 in assay [10]. For the same molecule, the composite z-score in [11] was 1.01; in assay [12], 1.09; in [13], 1.1; in assay [15], 1.03; in assay [16] it was 1.04; in [17] it was -0.296. Further, the composite z-score in [18] was 0.62; in [19], -0.193; in [20] it was 1.13. Also, the z-score in assay [2] was 0.0182 (inactive); in assay [3], 1.98 (inactive); in [4] it was 11.8 (active); in assay [6], 0.0275 (inactive); in [14], 0.672 (inactive).
